96 compounds from PubChem BioAssay AID1985 (Southern Research Specialized Biocontainment Screening …, 2009) can be followed below.

By inhibition is commonly meant the drop in the measured response relative to a control, in per cent.

SMILES strings stand for the structures. Among all 2,300 compounds or so, about 1,000 (43%) were called active. The set was probably picked from earlier hits. The list shows a part of the results. Potency and affinity values are given separately. A number with no mark means an inactive call. No rule for the calls is given here.

A short description of this experiment: modified counter assay using GFP fluorescence, PhoP regulon inhibitor project, dose response (AID 1985). As to conditions: S. Typhi, 4 h; series mostly up to 150 µM; inhibition: at the top concentration.
For the compound `O=C(C[n+]1cc(Br)cc2ccccc21)c1ccc(F)cc1`, the “inhibition” value is 21.7%.
In the case of `COc1ccc(C(=O)C[n+]2cc(Br)cc3ccccc32)cc1[N+](=O)[O-]`, the “inhibition” value is 4.84%.
The value for `CCOCCCNC(=O)CN1CCN(Cc2ccccc2C)C1=O` was -10.6%.
The value for `COC(=O)c1c(-c2cccc(C)c2)csc1N` was 7.62%; that for `COC(=O)c1cc2ccsc2n1CC(=O)N(C)c1ccccc1` was 22.5%; that for `CC(C)(C)CC(=O)Nc1nnc(SCC(=O)N2CCCCC2)s1` was 19.3%.
As to `Cc1nc(C)c(-c2ccc(SCc3ccccc3C)nn2)s1`, the “inhibition” value was 1.29%.
Turning to `COc1ccc(-c2nnc(SC(C)C(=O)Nc3nccs3)n2Cc2ccccc2)cc1OC` (stereo unspecified), the “inhibition” value was -11.8%.
The value for `CC1=C(C#N)CCC(=O)N1Cc1c(C)cc(C)cc1C` was 16.8%.
With `COc1ccc(Cl)cc1NC(=O)c1cc(-c2ccccc2)on1` the figure was -9.57%.
For the compound `CC(Oc1ccc(Br)cc1)c1nc2c3ccccc3nc(=S)n2[nH]1` (stereo unspecified), the “inhibition” value was 36.7%.
As to `COc1ccc(NC(=O)Cn2cnc3c(cnn3C(C)(C)C)c2=O)cc1OC`, the “inhibition” value is -7.57%.
The value for `COc1ccc(-n2nnc3c(SCC(=O)N4CCCc5ccccc54)ncnc32)cc1` was -1.62%; that for `Cc1ccn2cc(C(=O)Nc3nnc(C)s3)nc2c1` was 8.12%; that for `Cc1cc(C(=O)OCC(=O)Nc2cccc(S(=O)(=O)N3CCOCC3)c2)c(C)o1` was -14.2%.
For `C#CCOCCOCCOCCNc1nc(N2CCN(C(=O)[C@H](CCCCN)n3cc([C@@H](N)CO)nn3)CC2)nc(N2CCN(C(=O)[C@H](Cc3cc4ccccc4[nH]3)n3cc([C@@H](N)Cc4ccc(O)cc4)nn3)CC2)n1`, the “inhibition” value was 6.35%.
For `C#CCOCCOCCOCCNc1nc(N2CCN(C(=O)C(Cc3cc4ccccc4[nH]3)n3cc(C(N)C(C)CC)nn3)CC2)nc(N2CCN(C(=O)C(Cc3cc4ccccc4[nH]3)n3cc(C(N)C(C)CC)nn3)CC2)n1` (stereo unspecified), the “inhibition” value was 4.82%.
On to `Nc1ccc(C(O)(C(F)(F)F)C(F)(F)F)cc1`, for which the “inhibition” value was -17.8%.
With `C#CCOCCOCCOCCNc1nc(N2CCN(C(=O)[C@H](Cc3ccc(O)cc3)n3cc([C@@H](N)C(C)CC)nn3)CC2)nc(N2CCN(C(=O)[C@H](Cc3cc4ccccc4[nH]3)n3cc([C@@H](N)Cc4ccc(O)cc4)nn3)CC2)n1` (stereo partly specified) the figure was -18.6%; with `C#CCOCCOCCOCCNc1nc(N2CCN(C(=O)[C@H]([C@@H](C)CC)n3cc([C@@H](N)CO)nn3)CC2)nc(N2CCN(C(=O)[C@H](Cc3cc4ccccc4[nH]3)n3cc([C@@H](N)Cc4ccc(O)cc4)nn3)CC2)n1`, 14.7%; with `C#CCOCCOCCOCCNc1nc(N2CCN(C(=O)C(Cc3ccc(O)cc3)n3cc(C(N)CC(C)C)nn3)CC2)nc(N2CCN(C(=O)C(Cc3cc4ccccc4[nH]3)n3cc(C(N)Cc4ccc(O)cc4)nn3)CC2)n1` (stereo unspecified), -16.3%.
For the compound `O=C(O)c1[nH]c2ccc(Br)cc2c1CCN1C(=O)c2cccc([N+](=O)[O-])c2C1=O`, the “inhibition” value was 28.4%.
As for `Cc1ccc(CCNC(=O)c2cc(S(=O)(=O)N3CCCCC3)c[nH]2)cc1`, the “inhibition” value is -3.72%.
Consider `CN1CCN(c2ccc(NC(=O)CSc3ccccc3)cc2F)CC1`, for which the “inhibition” value is -5.04%.
With `Cn1cnnc1SCC(=O)Nc1ccc2nc(SCc3ccccc3)sc2c1`, the “inhibition” value is 18.3%.
Take `CCOC(=O)c1ccc(NC(=O)CSc2nc(N3CCOCC3)nc(N3CCOCC3)n2)cc1`: the “inhibition” value is -12.2%.
The value for `CCOc1ccccc1NC(=O)CSc1nc(N)c(C#N)cc1C#N` was -8.74%; that for `O=C(Nc1ccc2c(c1)OCCO2)C1CCCN1C(=O)Nc1ccc(F)cc1` (stereo unspecified) was -20.6%; that for `C/C=C/c1ccc(OCc2cc(=O)n3cc(C)ccc3n2)c(OC)c1` was 4.23%.
For `CCN(CCCNC(=O)c1cn(CC)c2ccc(S(=O)(=O)N(C)C)cc2c1=O)c1cccc(C)c1`, the “inhibition” value was -6.32%.
With `Cc1ccc(CCN2C(=O)CCC2(C)C(=O)NC2CCCC2)cc1` (stereo unspecified) the figure was -30.8%; with `O=C(NCc1ccccc1)N[C@@H](Cc1c[nH]c2ccccc12)C(=O)O`, -11.1%; with `Cc1c(NC(=O)OCc2ccccc2)c(=O)n(-c2ccccc2)n1C`, 11.8%.
Regarding `Cc1c(-n2cc(C(=O)c3ccccc3O)cc(C#N)c2=O)c(=O)n(-c2ccccc2)n1C`, the “inhibition” value was -2.88%.
As for `Cc1ccc(NC(=O)c2sccc2C)cc1[N+](=O)[O-]`, the “inhibition” value is 18.1%.
Take `COc1ccc(NC(=O)CC2Sc3ncnn3C2=O)cc1` (stereo unspecified): the “inhibition” value was 34.3%.
With `N=c1sc2c(n1Cc1ccccc1)CCCC2` the figure was 32%.
The value for `Cc1cc(NC(=O)/C=C/C(=O)N(c2ccccc2C)C(C(=O)NC2CCCC2)c2ccc(F)cc2)no1` (stereo unspecified) was -12.8%; that for `C[C@@H](NC(=O)[C@@H]1Cc2ccccc2CN1)C(=O)NCC1CCCO1` (stereo partly specified) was -20.9%; that for `CC(C)(C)Nc1c2ccccc2nc2ccccc12` was -15%.
With `COc1c(C(=O)N2CCCC2)ccc2ccccc12` the figure was -21.1%.
For the compound `COc1ccc(Nc2c3c(nc4ccc(C)cc24)CCC3)cc1`, the “inhibition” value is -11.8%.
Regarding `CC1CCN(C(=O)COc2ccc(Nc3ccccc3)cc2)CC1`, the “inhibition” value was -4.41%.
With `COc1ccccc1Nc1cc(C(=O)NCc2cccnc2)c2ccccc2n1` the figure was -14.3%.
The value for `CCOc1ccc(NC(=S)Nc2cc(C)[nH]n2)cc1` was -18.7%.
With `CCOC(=O)c1ccc(NC(=O)C2CCC(CNc3c(N4CCOCC4)c(=O)c3=O)CC2)cc1` (stereo unspecified) the figure was 12.1%; with `CCCCNC(=O)CCC(=O)Nc1ccc2nc(N3CCC(C)CC3)cc(C)c2c1`, 32.3%; with `COc1ccc(N=CC2=C(Nc3ccc(OC)cc3)c3c(C)nn(-c4ccccn4)c3CC2)cc1`, 3.36%.
`CCO[C@H]1OC(C(=O)O)=C[C@@H](c2ccccc2)[C@@H]1CCCO`: the “inhibition” value was -17.4%.
With `Clc1ccc2c(c1)C(N1CCNCC1)Cc1ccccc1S2` (stereo unspecified), the “inhibition” value is 31%.
On to `O=C(NCc1ccco1)C1CCN(C(=O)c2cc3sccc3n2Cc2ccc(Cl)cc2)CC1`, for which the “inhibition” value is -20.7%.
Turning to `Cc1ccc2nc(/C(C#N)=C\c3ccc(N4CCCCC4)c([N+](=O)[O-])c3)[nH]c2c1`, the “inhibition” value is 37.4% [at 75 µM].
In the case of `C#CCOCCOCCOCCNc1nc(N2CCN(C(=O)CCCCCCCCCCNC(=O)[C@H](CCCCN)n3cc(CCO)nn3)CC2)nc(N2CCN(C(=O)CCCCCCCCCCNC(=O)[C@H](CCCCN)n3cc(CCO)nn3)CC2)n1`, the “inhibition” value is -15.8%.
With `CCOC(=O)c1cc(-c2ccncc2)nc2c1c(C)nn2-c1ccccn1` the figure was 16.8%; with `CN(C)/C=N/c1ncc(C(=O)c2ccc(Cl)cc2)s1`, -14.3%.
On to `Nc1ccc(N=Nc2ccccc2)c(N)n1`, for which the “inhibition” value is 6.79%.
Regarding `Nc1nn2cc(-c3ccccc3)nc2c2ccccc12`, the “inhibition” value was -4.55%.
With `Cc1cc(-c2nc3ccccc3o2)c2ccccc2n1` the figure was 9.15%; with `Cc1ccc(C)c(Nc2cc(C)nc3ccccc23)c1`, 19.5%.
With `Nc1nc2ccccc2cc1-c1cccs1` the figure was 14.8%; with `CCCN(C(=O)CSc1nc2ccccc2n1CC)C1CCS(=O)(=O)C1` (stereo unspecified), 7.08%; with `CCOc1ccc(-c2ccc(SCC(=O)N3CCOCC3)nn2)cc1`, -13.1%.
The value for `CCCCc1cc(=O)oc2cc(C)cc(OCC(=O)NCC3CCC(C(=O)O)CC3)c12` (stereo unspecified) was -5.3%.
For the compound `CC(C)C(NC(=O)c1ccc(Cl)cc1)C(=O)NCC1CCCO1` (stereo unspecified), the “inhibition” value is -10.1%.
The value for `Clc1ccc2c(c1)c1cc(Cl)ccc1n2CN1CCOCC1` was 23.1%; that for `Cc1ccc(N(CC(=O)Nc2c(C)n(C)n(-c3ccccc3)c2=O)S(C)(=O)=O)cc1C` was -10.6%.
The value for `OCC[C@H]1C[C@H](O)[C@@H](O)[C@@]2(Cc3ccccc3CO2)O1` was 18.1%.
In the case of `O=C(NC1(C(F)(F)F)C(=O)Nc2c1c(=O)[nH]c(=O)n2-c1ccccc1)c1ccncc1` (stereo unspecified), the “inhibition” value was 12.6%.
For `Cc1ccn2cc(-c3ccc4c(c3)NC(=O)CO4)nc2c1`, the “inhibition” value was -12.7%.
Turning to `Cc1csc2ncc(C(=O)Nc3ccon3)c(=O)n12`, the “inhibition” value is -6.76%.
As for `CC(=O)Nc1ccc(S(=O)(=O)Nc2nc3ccccc3nc2Nc2cccc(S(N)(=O)=O)c2)cc1`, the “inhibition” value is 10.4%.
With `CCOc1ccccc1NC(=O)NS(=O)(=O)c1ccc(C)cc1` the figure was 8.52%.
On to `Cc1cccc(NCN2C(=O)c3ccccc3C2=O)c1`, for which the “inhibition” value is -4.13%.
Regarding `Cc1ccc(NNS(=O)(=O)c2ccc(C)cc2)cc1`, the “inhibition” value was -6.56%.
With `Cc1cccc(NC(=O)C2CCCN2S(=O)(=O)c2ccc3c(c2)n(C)c(=O)c(=O)n3C)c1` (stereo unspecified) the figure was 9.71%; with `Cc1cc(C)c(S(=O)(=O)Nc2cccnc2)c(C)c1`, -5.79%.
For `CC(C)NC(=O)Nc1ccc(Br)cc1Cl`, the “inhibition” value was -8.92%.
Turning to `CC1CC(C)CN(C(=O)c2ccc(NC(=O)c3ccc(=O)[nH]c3)cc2)C1` (stereo unspecified), the “inhibition” value is 6.58%.
The value for `COCCNC(=O)CN(C(=O)CCC(=O)Nc1ccccn1)c1ccc(F)c(Cl)c1` was 10.1%.
`O=C(OCCCN1C(=O)c2ccccc2C1=O)c1ccco1`: the “inhibition” value was -4.23%.
The value for `O=C(NCCOc1ccccc1)c1ncn[nH]1` was 16.9%.
The value for `CC(C)CCNC(=O)c1cc2c(s1)-c1ccccc1S(=O)(=O)C2` was 3.1%.
On to `CN1CCc2c(sc3c2C(=O)NC(c2ccc4c(c2)OCO4)N3)C1` (stereo unspecified), for which the “inhibition” value was -33.9%.
The value for `NS(=O)(=O)c1ccc(CNc2ccc3ccccc3n2)cc1` was 15%; that for `CCOC(=O)C1CCN(C(=O)CCc2nc3ccccc3[nH]2)CC1` was 22.6%; that for `O=C(CSc1ccccc1)N1CCC(N2CCC(C(=O)N3CCCC3)CC2)CC1` was -2.03%.
With `Cc1c(CC(=O)N2CCC(C(N)=O)CC2)c(=O)oc2cc3c(cc12)CCC1(CCCCC1)O3` the figure was -10.6%.
As to `C#CCOCCOCCOCCNc1nc(N2CCN(C(=O)CCCCCCCCCCNC(=O)Cn3cc(CCCCCN)nn3)CC2)nc(N2CCN(C(=O)CCCCCCCCCCNC(=O)[C@@H]([C@H](C)O)n3cc(C)nn3)CC2)n1`, the “inhibition” value is -35.2%.
Take `Cc1nc2ccccn2c1/C(O)=C1\C(=O)C(=O)N(CCN2CCOCC2)C1c1cccnc1` (stereo unspecified): the “inhibition” value was -35%.
For the compound `CCOC(=O)c1ccc(N2Cc3ccccc3C2=NC(=O)c2cccc([N+](=O)[O-])c2)cc1`, the “inhibition” value was -10.3%.
On to `COc1cccc(/C=C/C(=O)c2cccc([N+](=O)[O-])c2)c1OC`, for which the “inhibition” value is 10.9%.
With `CC(C(=O)c1ccc2ccccc2c1)N1CCCCC1` (stereo unspecified), the “inhibition” value is -3.94%.
The value for `O=C(Nc1nnc(-c2cccs2)o1)c1cccc(F)c1` was -40.7%.
Consider `CCC(=O)Nc1nnc(-c2ccco2)o1`, for which the “inhibition” value is -4.91%.
For the compound `COc1ccccc1C(=O)Nc1nnc(-c2ccc(Cl)cc2)o1`, the “inhibition” value is 38.2%.
The value for `O=C(Nc1nnc(-c2cccs2)o1)c1cccc(C(F)(F)F)c1` was 38.8%.
